Assay [1] can be described thus: blockers of polyQ-driven CASP3 activation – cell-based (AID 1583). The following applies: polyglutamine-induced caspase-3 activation, cell assay; stronger effect = higher value;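 tested at 10 µM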.
The nature of assay [2]: yeast 75Q aggregation reduction – 75Q-TubU reporter (AID 1593). Conditions: Yeast 75Q polyglutamine aggregation reporter.
Assay [3] in a line: restoration of touch response, mutant HTT neurons – whole organism, C. elegans mechanosensory neurons, N-terminal huntingtin (AID 1599). The following applies: C. elegans polyQ-huntingtin mechanosensory neurons, stronger effect = higher value.
A short description of assay [4]: blockers of cytochrome c efflux from mitochondria – biochemical, purified mitochondria (AID 1603).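 Note: mouse liver mitochondria challenged with calcium chloride; signal normalized to the plate average as 100%.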 The following applies: stronger effect = lower value.
Assay [5] is described as follows: polyglutamine aggregate formation blockers (AID 1604). The following applies: polyglutamine-induced protein aggregation inhibition assay; stronger effect = higher value; tested at 2.5 µM.
Assay [6] in a line: glutamate transport activators, MN-1 cells, MN-1 cell line (AID 1612).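 Note: tested at 1 µM final; 0% = mean of DMSO vehicle wells on each plate; positive means more glutamate uptake than control and negative means less.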 The following applies: MN-1 motor neuron cells, stronger effect = higher value.
A short description of assay [7]: GFP-Q80 aggregate reduction, neuronal-like cells, cell-based, NGF-treated PC12, GFPQ80 (AID 1614).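 Note: lower means fewer inclusions and 0 means no inclusions at all.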 Conditions: PC12 NGF-treated GFP-polyQ80 inclusion reduction.
A short description of assay [8]: 75Q-TubH aggregate inhibition, S. cerevisiae, yeast (AID 1616). The following applies: S. cerevisiae 75Q-TubH polyglutamine aggregation suppression; stronger effect = higher value.
Assay [9] can be described thus: compounds altering circadian rhythm period length – cell-based, LOPAC library, luminescence reporter (AID 2774).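 Note: values are relative to mean of DMSO wells on each plate.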 Conditions: circadian reporter cells, at 7 µM, actives lie on both sides.
The nature of assay [10]: P. berghei load reduction in hepatocytes – cell-based, HepG2, luciferase luminescence, HepG2 viability, primary screen (AID 624349; in the data active = parasite load remaining mostly below about 12%, no sharp cut-off; inactive = mostly above about 10%;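 note: 100% = mean of DMSO negative control wells on the same plate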). The following applies: P. berghei liver stage in HepG2, luciferase luminescence, concentration not given here; parasite load remaining: stronger effect = lower value; viability: measured here: HepG2 viability without parasites.
The target in assay [11] is 6-phosphogluconate dehydrogenase, decarboxylating (Homo sapiens) (UniProt P52209). The assay is described as follows: inhibition of human phosphogluconate dehydrogenase – biochemical, recombinant enzyme, NADPH absorbance, primary screen (AID 1159550;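 active = at least 20% inhibition of 6-phosphogluconate dehydrogenase activity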). Conditions: recombinant 6PGD, NADPH absorbance 341 nm; at 10 µM; stronger effect = higher value.
Sequence of 6-phosphogluconate dehydrogenase, decarboxylating (Homo sapiens) (P52209 whole entry, looked up): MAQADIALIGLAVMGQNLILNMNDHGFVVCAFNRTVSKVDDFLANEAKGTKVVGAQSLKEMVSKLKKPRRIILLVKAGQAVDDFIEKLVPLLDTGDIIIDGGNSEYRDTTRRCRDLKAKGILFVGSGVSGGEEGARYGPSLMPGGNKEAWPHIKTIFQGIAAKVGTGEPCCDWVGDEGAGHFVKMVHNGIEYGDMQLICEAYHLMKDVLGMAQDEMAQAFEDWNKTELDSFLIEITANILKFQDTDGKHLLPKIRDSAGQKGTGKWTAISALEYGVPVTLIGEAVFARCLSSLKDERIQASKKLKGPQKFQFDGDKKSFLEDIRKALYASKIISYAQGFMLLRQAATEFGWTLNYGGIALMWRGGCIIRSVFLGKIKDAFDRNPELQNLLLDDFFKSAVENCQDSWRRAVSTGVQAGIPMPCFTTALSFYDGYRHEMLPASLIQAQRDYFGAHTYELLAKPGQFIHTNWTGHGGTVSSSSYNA
Assay [12] can be described thus: EMT-state selective cytotoxicity in co-culture – imaging, PC-3E GFP, TEM4-18 mCherry, primary screen (AID 1345086;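 active = compounds killing one labelled cell type while sparing the other, by normalised counts and ratio limits, not self-fluorescent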;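 for all read-outs here: cells exposed to compound for 72 h before imaging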;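 for red/green cell ratio (normalised): normalised mesenchymal count divided by normalised epithelial count so high means epithelial killing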). The following applies: PC-3E GFP / TEM4-18 mCherry co-culture, imaging cell counts, at 1 µM; for red/green cell ratio (normalised): actives lie on both sides, counts scaled to control wells, 1 = unselective.
A short description of assay [13]: viability loss with induced miR-34 in A549 – imaging, A549 dox-inducible miR-34, nuclei and caspase counts, primary screen (AID 1347080;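 active = compounds whose cell count with miR-34 switched on is under 0.7 times the count with it off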). Conditions: A549 miR-34 inducible, Hoechst nuclei count, 48 h.
The nature of assay [14]: blockers of cellular phospholipid synthesis – cell-based, LOPAC library, screen 4, primary screen (AID 1347384). The following applies: animal cells, phospholipid biosynthesis inhibition screen; at 10 µM.
The target of assay [15] is Mitogen-activated protein kinase 7 (Homo sapiens) (UniProt Q13164). The assay can be described thus: Gal4-ERK5 driven luciferase induction – cell-based, HTS, primary screen (AID 1508626;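 active = luciferase signal above three times the same-plate solvent-only control wells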;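 note: luciferase driven by Gal4-ERK5 fusion binding five Gal4 sites before minimal TATA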). The following applies: HeLa Gal4-ERK5 transactivation, 18 h, at 5 µM, stronger effect = higher value.
Sequence of Mitogen-activated protein kinase 7 (Homo sapiens) (Q13164 whole entry, looked up, the tested form may be a part): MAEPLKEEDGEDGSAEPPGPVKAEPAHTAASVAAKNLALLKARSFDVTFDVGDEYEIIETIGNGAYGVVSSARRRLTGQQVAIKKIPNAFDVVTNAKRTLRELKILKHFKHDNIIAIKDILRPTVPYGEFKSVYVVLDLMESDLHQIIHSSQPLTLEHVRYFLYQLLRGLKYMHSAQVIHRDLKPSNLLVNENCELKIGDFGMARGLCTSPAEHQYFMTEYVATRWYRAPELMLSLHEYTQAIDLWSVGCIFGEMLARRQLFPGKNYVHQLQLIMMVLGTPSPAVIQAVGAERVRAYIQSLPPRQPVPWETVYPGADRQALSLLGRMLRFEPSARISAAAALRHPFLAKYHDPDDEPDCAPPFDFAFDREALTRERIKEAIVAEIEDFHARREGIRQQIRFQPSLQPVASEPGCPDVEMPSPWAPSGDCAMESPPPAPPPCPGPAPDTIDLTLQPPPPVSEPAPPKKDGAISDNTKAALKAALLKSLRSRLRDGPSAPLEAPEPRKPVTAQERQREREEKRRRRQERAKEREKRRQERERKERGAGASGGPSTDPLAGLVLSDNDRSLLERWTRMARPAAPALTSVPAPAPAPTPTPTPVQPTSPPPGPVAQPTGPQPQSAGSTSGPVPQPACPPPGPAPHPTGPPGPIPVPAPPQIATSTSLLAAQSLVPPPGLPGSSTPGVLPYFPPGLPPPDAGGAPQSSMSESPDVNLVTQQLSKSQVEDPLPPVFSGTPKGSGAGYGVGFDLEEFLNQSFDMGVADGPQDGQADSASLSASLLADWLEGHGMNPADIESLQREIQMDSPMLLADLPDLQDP
The nature of assay [16]: galactose survival enhancers in mitochondrial complex I cybrids – cell-based, galactose medium, ATP luminescence, primary screen (AID 1645843;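 active = z-score of at least 1.8 in each of two replicates, scored against plate mean and spread of sample wells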;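 note: positive z means more ATP and so rescue of galactose-driven cybrid death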). The following applies: complex I mutant cybrid cells, 72 h, stronger effect = higher value.
The nature of assay [17]: compounds altering viability of human ES cells (AID 493140).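 Note: cells exposed to compounds for four days before counting.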 Conditions: human embryonic stem cell survival screen; stronger effect = higher value.
The nature of assay [18]: MELAS cybrid and Rieske KO viability enhancers – cell-based, MELAS cybrids, Rieske KO mouse fibroblasts, CellTiter-Glo, primary screen (AID 1508586;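 active = mean z-score across replicates of 1.96 or higher in either the MELAS or the Rieske mutant cell line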;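 note: z relative to plate mean and SD of compound and empty wells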). The following applies: low glucose. For orientation: In ATP-based viability assays light output follows the ATP content of the culture.
Assay [19] concerns the target NAD(+) hydrolase SARM1 (Homo sapiens) (UniProt Q6SZW1). The assay can be described thus: blocking NAD cleavage by SARM1 SAM-TIR – cell lysate, NAD-Glo luminescence (AID 1508614;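 active = compound whose remaining NAD level is above about 45 nM, limit read from the data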;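 note: higher remaining NAD means stronger inhibition of SARM1 NADase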). Conditions: SAM-TIR HEK293T lysate NADase, at 1 µM, stronger effect = higher value.
Where [20] appears, read: measured here: epithelial PC-3E GFP cell survival.
Where [21] appears, read: measured here: mesenchymal TEM4-18 mCherry cell survival.
Setting [22] is: stronger effect = lower value, cell number ratio, induced over uninduced.
[23] abbreviates: measured here: relative caspase fold change +Dox/-Dox.
Where [24] appears, read: measured here: total cells with miR-34 induction, stronger effect = lower value.
[25] abbreviates: measured here: total cells without miR-34 induction.
Setting [26] is: MELAS cybrid survival, CellTiter-Glo 48 h, stronger effect = higher value.
The mark [27] stands for this setting: Rieske KO mouse fibroblast survival, CellTiter-Glo 72 h.

The source of these data is PubChem BioAssay.

Values joined by “and” are separate entries in the source; they are usually repeats but may differ in a detail not shown here. Identical values can stand only once. For some of these results: Results with a measured potency or affinity are listed apart. Active and inactive are the calls of the source. Unless noted, the rule behind the calls is not given here.

Sequence of NAD(+) hydrolase SARM1 (Homo sapiens) (Q6SZW1 whole entry, looked up): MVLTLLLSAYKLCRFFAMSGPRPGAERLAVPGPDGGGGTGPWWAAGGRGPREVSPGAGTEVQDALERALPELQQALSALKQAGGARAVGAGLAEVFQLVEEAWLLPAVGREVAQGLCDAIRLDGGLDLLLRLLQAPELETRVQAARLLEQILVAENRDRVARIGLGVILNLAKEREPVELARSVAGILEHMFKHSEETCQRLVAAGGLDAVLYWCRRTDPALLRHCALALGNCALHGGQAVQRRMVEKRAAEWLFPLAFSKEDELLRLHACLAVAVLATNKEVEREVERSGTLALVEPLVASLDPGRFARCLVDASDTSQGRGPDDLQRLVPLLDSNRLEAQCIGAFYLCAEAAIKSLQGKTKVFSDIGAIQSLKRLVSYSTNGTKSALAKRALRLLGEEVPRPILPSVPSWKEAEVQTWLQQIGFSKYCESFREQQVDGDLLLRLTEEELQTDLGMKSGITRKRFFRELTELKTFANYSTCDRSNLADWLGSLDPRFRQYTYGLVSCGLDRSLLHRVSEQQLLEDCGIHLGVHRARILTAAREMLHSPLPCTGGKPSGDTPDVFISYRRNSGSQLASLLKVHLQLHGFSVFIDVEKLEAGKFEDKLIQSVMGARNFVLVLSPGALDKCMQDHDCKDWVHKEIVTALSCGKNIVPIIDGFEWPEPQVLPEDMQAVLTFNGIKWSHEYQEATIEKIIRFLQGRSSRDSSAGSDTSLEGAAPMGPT

Broadly, the inhibition is the drop in the measured response relative to a control, in per cent. One may read the viability as a read-out of living cells in per cent, often relative to untreated cells. As to `CN[C@H](CC(=O)O)C(=O)O`, the figures for the inhibition in assay [1] and in assay [11] were 0.95% and 6.3% (inactive), respectively. In assay [2], the score came to 1.4. The rescue above control in assay [3] was -9. In addition, in assay [4], the cytochrome c release ratio is 0.78. In assay [5], this molecule returned an inhibition of aggregation of 80.3%. For the same molecule, the glutamate uptake change in assay [6] was -1.67%. The same molecule returned an inclusion score in assay [7] of 2. Further, the aggregation suppression score in [8] came to 1.66. Further, in assay [9], the period change is -0.09 h (inactive). The parasite load remaining in assay [10] is 161% (inactive). For the same molecule, the viability in assay [10] amounted to 83.1%. In assay [12], the red/green cell ratio (normalised) was 1.02 (inactive). The normalised cell number in assay [12] (setting [20]) was determined as 1.12; in assay [12] (setting [21]), 1.15. In addition, the fold change is 1.06 (inactive) in [13] (setting [22]) and 0.738 in assay [13] (setting [23]). Also, the cell count in assay [13] (setting [24]) was 10900; in [13] (setting [25]), 10300. The call in assay [14] was inactive. Also, the luciferase signal in [15] was 56 AU (inactive). The z-score in assay [16] was 0.495 (inactive).
For the molecule `COC(=O)[C@H]1[C@H]2C[C@H]3c4[nH]c5ccccc5c4CCN3C[C@H]2CC[C@@H]1O`, the inhibition in assay [1] was -11.7%; in assay [11] it was -0.247% (inactive). The same molecule yielded a score in assay [2] of 2.01. The molecule further had a rescue above control in assay [3] of 16.2. The cytochrome c release ratio in assay [4] is 1.18. In addition, the inhibition of aggregation in assay [5] was determined as 75.9%. Moreover, in [6], the glutamate uptake change amounted to 41.8%. The molecule further showed an inclusion score in assay [7] of 2. The molecule further yielded an aggregation suppression score in [8] of 1.4. The period change in assay [9] was 0.015 h (inactive). In addition, in assay [17], the survival was 5.58 (inactive). Moreover, in assay [10], the parasite load remaining was 79.9% (inactive) and 65.8% (inactive). In addition, the viability in assay [10] was 101% and 78.6%. Moreover, the red/green cell ratio (normalised) in assay [12] was 1.04 (inactive). Further, the normalised cell number in assay [12] (setting [20]) was determined as 0.93; in assay [12] (setting [21]), 0.97. Also, the fold change in [13] (setting [22]) was 0.977 (inactive) and 0.857 (inactive); in assay [13] (setting [23]), 0.889 and 1.48. Further, the cell count in assay [13] (setting [24]) is 10000 and 9150; in [13] (setting [25]), 10300 and 10700. Further, the molecule was called inactive in assay [14]. The z-score in assay [16] was 0.115 (inactive).
With `NCCCCN=C(N)N`, the period change in assay [9] was 0.06 h (inactive). Besides, in assay [10], the parasite load remaining was 166% (inactive). Also, the viability in assay [10] turned out to be 87.2%. The inhibition in assay [11] is -2.27% (inactive). For the same molecule, the red/green cell ratio (normalised) in assay [12] is 0.84 (inactive). Further, the normalised cell number in [12] (setting [20]) stood at 1.01; in assay [12] (setting [21]), 0.85. The fold change in assay [13] (setting [22]) is 1.06 (inactive); in assay [13] (setting [23]), 2.32. In addition, the cell count in [13] (setting [24]) was determined as 10300; in [13] (setting [25]), 9670. In addition, the result in [14] was inactive. In addition, in [15], the luciferase signal was 64 AU (inactive). The z-score in assay [16] was 0.245 (inactive).
On to `COc1cc2c(cc1OC)-c1cc3ccc(OC)c(OC)c3c[n+]1CC2`, for which the survival in [17] was 1.83 (inactive). The parasite load remaining in assay [10] was 110% (inactive) and 92.2% (inactive) and 65.3% (inactive). Also, the viability in assay [10] is 114% and 73.3% and 79.6%. In addition, the inhibition in [11] is -0.646% (inactive) and 1.04% (inactive). For the same molecule, the red/green cell ratio (normalised) in [12] was 0.85 (inactive) and 0.9 (inactive). In addition, the normalised cell number in [12] (setting [20]) is 1.04 and 1.09; in [12] (setting [21]), 0.88 and 0.98. Besides, the fold change is 0.898 (inactive) and 1 (inactive) in assay [13] (setting [22]); 1.49 and 0.581 in assay [13] (setting [23]). Also, the cell count in assay [13] (setting [24]) is 8980 and 7680; in assay [13] (setting [25]), 9990 and 7660. Besides, the z-score is -0.0781 (inactive) in [18] (setting [26]) and 0.0197 in [18] (setting [27]). For the same molecule, in assay [15], the luciferase signal was 352 AU (active).
For `CN1CCc2c(c3ccccc3n2Cc2ccccc2)C1`, the figures for the inhibition in assay [1] and in assay [11] were 13.5% and 10.8% (inactive), respectively. Further, in [2], the score was determined as 1.36. Moreover, the rescue above control in assay [3] is -5.3. In addition, in assay [4], the cytochrome c release ratio came to 1.12. This molecule also returned an inhibition of aggregation in assay [5] of 26.7%. Also, in assay [6], the glutamate uptake change was -0.3%. The same molecule gave an aggregation suppression score in assay [8] of 1.16. For the same molecule, the survival in [17] is 3.25 (inactive). Besides, in [10], the parasite load remaining is 52.3% (inactive) and 141% (inactive) and 69.3% (inactive). Also, the viability in assay [10] was 99% and 73.4% and 70.8%. Further, the red/green cell ratio (normalised) in assay [12] is 0.9 (inactive). Also, the normalised cell number turned out to be 0.92 in assay [12] (setting [20]) and 0.82 in [12] (setting [21]). The fold change in [13] (setting [22]) was 0.847 (inactive); in assay [13] (setting [23]), 1.16. Besides, the cell count in assay [13] (setting [24]) worked out at 8940; in assay [13] (setting [25]), 10600. The z-score is 0.038 (inactive) in assay [18] (setting [26]) and 0.0579 in assay [18] (setting [27]). Moreover, in [19], the remaining NAD is 10 nM (inactive).
Regarding `NC(=O)CC[C@H](N)C(=O)O`, the period change in assay [9] is -0.065 h (inactive). Besides, the inhibition in assay [11] was -0.19% (inactive). Moreover, in [12], the red/green cell ratio (normalised) is 0.89 (inactive) and 1.18 (inactive). In addition, the normalised cell number was 1.22 and 0.97 in assay [12] (setting [20]); 1.08 and 1.13 in assay [12] (setting [21]). The fold change was 0.981 (inactive) and 0.937 (inactive) in assay [13] (setting [22]); 0.852 and 0.867 in [13] (setting [23]). For the same molecule, the cell count in assay [13] (setting [24]) was 10400 and 8420; in [13] (setting [25]), 10600 and 8990. The molecule was classed as inactive in [14]. Also, the remaining NAD in [19] is 10 nM (inactive). In [15], the luciferase signal is 40 AU (inactive). Further, the z-score in assay [16] is 0.01 (inactive).
